Among the data in ChEMBL document CHEMBL3988442, “University of Dundee, Small-Polar-MMV Screening Library” (2021) are Percent Effect values, retold here.

Structures are written as SMILES.

The target in the experiment is T1, Aspartate--tRNA(Asp/Asn) ligase (Mycobacterium tuberculosis (strain ATCC 25618 / H37Rv)) (UniProt P9WFW3).
T1 sequence (whole entry): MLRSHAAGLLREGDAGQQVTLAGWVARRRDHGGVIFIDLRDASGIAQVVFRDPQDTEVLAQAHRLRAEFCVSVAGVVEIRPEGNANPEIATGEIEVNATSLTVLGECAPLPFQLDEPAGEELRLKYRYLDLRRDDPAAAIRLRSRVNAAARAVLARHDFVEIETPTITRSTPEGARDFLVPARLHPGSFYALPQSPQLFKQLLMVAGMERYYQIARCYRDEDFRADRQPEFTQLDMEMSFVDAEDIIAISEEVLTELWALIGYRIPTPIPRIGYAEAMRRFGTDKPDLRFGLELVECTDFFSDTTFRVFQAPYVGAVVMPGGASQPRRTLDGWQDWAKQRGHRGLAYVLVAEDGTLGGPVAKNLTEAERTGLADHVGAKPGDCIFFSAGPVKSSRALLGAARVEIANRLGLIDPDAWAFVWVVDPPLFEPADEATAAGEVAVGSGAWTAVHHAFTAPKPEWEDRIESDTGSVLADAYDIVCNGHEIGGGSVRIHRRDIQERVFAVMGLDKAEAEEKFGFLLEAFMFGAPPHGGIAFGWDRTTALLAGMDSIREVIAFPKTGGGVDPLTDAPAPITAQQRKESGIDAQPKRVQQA
In words: Assay for Asp RNA synthetase-1 from Mycobacterium tuberculosis. The settings on record: 30 µM. It is filed as functional. Set-up: scale not given: in the data most compounds retested in dose-response had high values.
With `CN(CC(=O)N1CCN(c2ccccc2F)CC1)c1cnccn1`, the Percent Effect turned out to be 0.903%. As for `CC(C)NC(=O)[C@@H](NC(=O)N1CCN(c2ccc(Cl)cc2)CC1)C(C)C`, the Percent Effect is -2.11%.

`O=C(c1ccc2c(c1)OCO2)N1CCN(c2cnccn2)CC1`: the Percent Effect was -4.12%.

Turning to `Cc1cc(C)c(CNC(=O)N2CCN(c3cnccn3)CC2)c(=O)[nH]1`, the Percent Effect was -0.167%.

Turning to `Cn1cccc1C(=O)N1CCCC2(CCN(CCN3CCCC3)C2=O)C1` (stereo not given), the Percent Effect was -3.77%.

Regarding `O[C@H]1[C@H](n2cc(-c3ccccc3)nn2)c2ccccc2C12CCNCC2`, the Percent Effect came out at 6.77%. For the molecule `O=C(Cc1ccc(F)cc1)NCCNCC1CNc2ccnn2C1` (stereo not given), the Percent Effect is -2.44%. To `COCCC(=O)N1CCN(CCN(C)C)c2ncccc2C1` belongs 4.55%; to `O=C(Nc1ccccn1)N(CCO)Cc1ccsc1`, -3.79%; to `Cc1cccc(N2CCN(C(=O)Nc3cnn(CC(N)=O)c3)CC2)c1`, -2.01%.

Turning to `COc1c(CNCc2ccc(N(C)C)nc2)c(C(C)C)nn1C`, the Percent Effect was determined as 0.0333%. Turning to `CN1CCCC1CNC(=O)CCCOc1ccc(F)cc1` (stereo not given), the Percent Effect was -1.43%.

`COCc1cccc(CNC(=O)CN2CCCC2c2noc(C)n2)c1` (stereo not given): the Percent Effect was -0.723%. In the case of `CO[C@H]1CN(C(=O)c2ccccn2)[C@@H]2CCCO[C@H]12`, the Percent Effect came out at 1.27%. With `O=C(NCCN1CCNCC1)c1c(O)c2ccccc2[nH]c1=O`, the Percent Effect is -0.319%. With `CCN1CCCC1CN(CCN(C)C)S(=O)(=O)c1ccc(C#N)cc1` (stereo not given), the Percent Effect was -3.16%. With `c1ccc(-c2cnc(CNCC3CCCN3c3cccnn3)o2)cc1` (stereo not given), the Percent Effect was determined as 1.15%. In the case of `CN(Cc1cnn(C)c1)C(=O)c1ccc(=O)n(C)n1`, the Percent Effect was -3.08%. For the molecule `CC(C)Nc1ncnc2c1CCN(C(=O)Cc1ccccn1)CC2`, the Percent Effect stood at 3.17%. As to `CN(C)CCN1CCC2(CC1)CN(c1cccnc1)C(=O)CO2`, the Percent Effect was 4.6%.
